Laboratory results: PubChem BioAssay (NCI)
This is part of a sample that, as a whole, favours compounds with a hit. Of some 83,000 tested, about 20% had one in any assay.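 Testing used 96-well plates and a 48-hour single-concentration exposure. Example: -40 means 40% of the starting cells died.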 A number with no mark means an inactive call. Activity calls are given as the source filed them. How the source made its calls: active means growth percent below 10; inactive means the rest.

Assays:
Experiment in all cases: NCI-60 one-dose screen, 48 h (100 = growth as untreated, 0 = no growth, -100 = all killed)
Conditions in all cases: 10 µM unless noted
NCI-H23 lung = system: NCI-H23 lung
NCI-H226 lung = system: NCI-H226 lung
NCI-H322M lung = system: NCI-H322M lung
HOP-62 NSCLC = system: HOP-62 NSCLC
NCI-H460 lung = system: NCI-H460 lung
HOP-92 NSCLC = system: HOP-92 NSCLC
NCI-H522 lung = system: NCI-H522 lung
A549/ATCC NSCLC = system: A549/ATCC NSCLC
786-0 renal = system: 786-0 renal
COLO 205 colon = system: COLO 205 colon
DU-145 prostate = system: DU-145 prostate
K-562 leukemia = system: K-562 leukemia
MALME-3M melanoma = system: MALME-3M melanoma
MDA-MB-231 breast = system: MDA-MB-231 breast
RXF 393 renal = system: RXF 393 renal
SF-268 CNS = system: SF-268 CNS
SF-295 CNS = system: SF-295 CNS
SF-539 CNS = system: SF-539 CNS
UACC-257 melanoma = system: UACC-257 melanoma
M14 melanoma = system: M14 melanoma

| Structure (SMILES) | growth (NCI-H23 lung) | growth (NCI-H226 lung) | growth (NCI-H322M lung) | growth (HOP-62 NSCLC) | growth (NCI-H460 lung) | growth (HOP-92 NSCLC) | growth (NCI-H522 lung) | growth (A549/ATCC NSCLC) | growth (786-0 renal) | growth (COLO 205 colon) | growth (DU-145 prostate) | growth (K-562 leukemia) | growth (MALME-3M melanoma) | growth (MDA-MB-231 breast) | growth (RXF 393 renal) | growth (SF-268 CNS) | growth (SF-295 CNS) | growth (SF-539 CNS) | growth (UACC-257 melanoma) | growth (M14 melanoma) |
| --- | --- | --- | --- | --- | --- | --- | --- | --- | --- | --- | --- | --- | --- | --- | --- | --- | --- | --- | --- | --- |
| C#C[C@@]1(O)[C@@H](CO)O[C@@H](n2cc(I)c3c(N)ncnc32)[C@@H]1O | -14.5% (active) | 52.2% | 20% | -3.39% (active) | -25.4% (active) | -23.8% (active) | -49.6% (active) | -56.5% (active) | -24.3% (active) | -50.2% (active) | 7.45% (active) | 6.9% (active) | -5.65% (active) | 2.55% (active) | -27.7% (active) | 28.5% | 10.5% | -40.5% (active) | 44.7% | 22.4% |
| COc1ccc(/C=C(/C(=O)N2CCCC2)c2cc(OC)c(OC)c(OC)c2)cc1 | 34% | 69.2% | 45.7% | 29.3% | 13.6% | 47.9% | 26.3% | 36.1% | 35.3% | 4.08% (active) | 17% | 12.5% | 50.1% | 58.5% | 5.92% (active) | 60.1% | 18.3% | 17.1% | 52.4% | 2.21% (active) |
| CCOC(=O)NCCc1nc2c([nH]1)c(=O)n(C)c(=O)n2C | 93.7% | 105% | 103% | 115% | 106% | 93.5% | 92.5% | 104% | 102% | 109% | 107% | 119% | 99.2% | 105% | 113% | 98.5% | 103% | 105% | 113% | 88.8% |
| CCOC(=O)c1c(C)nc2c(c1N)/C(=C/c1ccccn1)C(=O)N2Cc1ccccc1 | 23.6% | 44.4% | 62.7% | -8.66% (active) | 4.8% (active) | 30.5% | 0.177% (active) | 44.6% | -64.8% (active) | -42.7% (active) | 12.6% | -16% (active) | 31.4% | 14.1% | -76.4% (active) | 16.7% | 65.6% | 11.1% | 35.1% | 0.865% (active) |
| COc1cc(NC(=O)Nc2cnc(Nc3ccc(N4CCOCC4)cc3)nc2Oc2ccc(F)cc2)cc(OC)c1 | 81.2% | 88% | 97.2% | 89.5% | 54.1% | 78.6% | 92.5% | 55.6% | 38.8% | 111% | 86.3% | 72.5% | 62.7% | 87.6% | 77.8% | 75.8% | 109% | 89.1% | 78% | 91.7% |
| COc1ccc(/C=C/C(=O)C(CC2CCC2)C(=O)/C=C/c2ccc(OC)c(OC)c2)cc1OC | 3.1% (active) | -0.278% (active) | 10.6% | -39% (active) | -30.3% (active) | -5.24% (active) | -38.2% (active) | -47% (active) | -44.6% (active) | -53.7% (active) | -23% (active) | 1.54% (active) | -13.6% (active) | 6.65% (active) | -72.5% (active) | 2.31% (active) | -16.6% (active) | -38.2% (active) | -16.7% (active) | 5.19% (active) |
| Cc1[nH]c2ncnc(Oc3ccc(NC(=O)Nc4ccc(Cl)c(C(F)(F)F)c4)cc3)c2c1C | 56.7% | 75.1% | 69.6% | 59.3% | 36.1% | 91.9% | 25.3% | 45.3% | 84% | 60.3% | 66.4% | 26.6% | 61.6% | 44.6% | 74.3% | 53% | 62.4% | 56% | 64.2% | 52.1% |
| CCOC(=O)NC(Cc1ccccc1)c1ccccc1 (stereo not given) | 98.4% | 98.8% | 114% | 99.6% | 111% | 87.4% | 87.1% | 99.1% | 96.6% | 105% | 110% | 91% | 110% | 97.8% | 112% | 111% | 106% | 98.6% | 108% | 95.8% |
| c1ccc(-c2n(Cc3ccc4ccccc4n3)cc[n+]2Cc2ccc3ccccc3n2)cc1 | 22.9% | 36.2% | 85.9% | 74.3% | 41.6% | -6.03% (active) | 16.2% | 73.3% | 77.7% | -49.3% (active) | 65.8% | 16.9% | 19.8% | 30.5% | 52.2% | 41.8% | 67.8% | 37.2% | -14.6% (active) | 34.6% |
| COc1cc(-c2csc(NC(=O)Nc3ccc(Cl)cc3)n2)cc(OC)c1OC | 11.3% | 32.6% | 64.8% | 38.5% | 24.9% | 7.26% (active) | 3.25% (active) | 17.8% | 47.5% | 13.2% | 36.3% | 9.22% (active) | 61.3% | 45.5% | 23.4% | 51.2% | 18% | 48.8% | 22.9% | 21.1% |
| Cn1cc(-c2ccc3c(c2)ncn3-c2ccc(CC(=O)Nc3cc(C(C)(C)C)on3)cc2)cn1 | 30.2% | 22.2% | 8.78% (active) | 36.2% | 28.5% | 5.11% (active) | 32.8% | 19% | 17.6% | 38.2% | 19.3% | 9.77% (active) | 25.5% | 11% | -25% (active) | 25.6% | 37.2% | -15.8% (active) | 67.1% | 19.5% |
| COc1ccc(Nc2nc(SCC(C)C)nc(-c3ccc(F)cc3)c2C#N)cc1 | 79.1% | 75.1% | 97% | 73.8% | 52.4% | 77.2% | 35.5% | 62.5% | 60.8% | 72.4% | 79.4% | 19.3% | 61.9% | 89.3% | 74% | 74.9% | 40.6% | 66.1% | 73% | 49.3% |
| Cc1nc2sc(C(=O)Nc3cccc(Cl)c3C)c(N)c2cc1C(C)O (stereo not given) | 32.6% | 95.8% | 55.6% | 25.5% | 11.1% | 43.2% | -24.9% (active) | 24.7% | 35.6% | -4.18% (active) | 20% | 7.36% (active) | 71% | 47.5% | 3.16% (active) | 47.9% | 15% | -12.5% (active) | 46.9% | 23.4% |
| O=c1nc(-c2ccccc2)c2cc(-c3ccc(N4CCCC4)nc3)ccc2[nH]1 | 73.1% | 77.2% | 82.6% | 62.6% | 57.7% | 61.4% | 37.6% | 59.7% | 69.5% | 88.3% | 85% | 16.4% | 89.6% | 59.8% | 81.2% | 83.2% | 39.4% | 73.8% | 88.6% | 47.9% |
| CC1(C)Cc2c(Br)c(Br)c(Br)c(OCC(O)CN3CCOCC3)c2O1 (stereo not given) | 93.9% | 109% | 72.4% | 97.3% | 93.8% | -38.2% (active) | -84.2% (active) | 86.7% | 79.2% | 116% | 106% | 44.1% | 35% | 83.2% | 70.6% | 105% | 113% | 92.9% | 97.3% | 94.5% |
